In PubChem BioAssay:
Results filed as inconclusive are left out. Calls of active or inactive are those of the source.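 How the source made its calls, unless noted: active means GFP response, as percent of the DMSO control, above the screen-wide mean plus 3 SD, about 139; inconclusive means no response measured because the compound's own fluorescence interfered; inactive means the rest.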

Assays:
[1] = yeast TOR pathway RPL19A-GFP modulators, primary screen, cell-based, S. cerevisiae, multiplex flow cytometry (AID 1862; in the data active means percent of DMSO control GFP below about 86%;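 further: lower values mimic rapamycin by blocking the RPL19A rise seen in DMSO cells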); details: S. cerevisiae RPL19A-GFP strain, flow cytometry fluorescence, 3 h; at 10 µM; stronger effect = lower value
[2] = modulators of MEP2-GFP levels in yeast, primary screen, S. cerevisiae, multiplex flow cytometry (AID 1867);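 further: median GFP channel fluorescence of barcode-gated MEP2-GFP cells measured by flow cytometry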; details: S. cerevisiae MEP2-GFP strain, 3 h, at 10 µM, stronger effect = higher value, 100% means same as DMSO wells
[3] = modulators of CIT2-GFP expression in yeast, primary screen, S. cerevisiae, GFP fusion, multiplex flow cytometry (AID 1870;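 active means percent response above a set limit, the screen-wide mean plus 3 SD, cut at about 130% in these data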;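 further: barcoded CIT2-GFP strain pooled with four other GFP strains with rapamycin as positive control; median GFP fluorescence per well over plate mean of DMSO wells so 100% = DMSO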); details: 3 h, at 10 µM, stronger effect = higher value
[4] = modulators of LAP4-GFP expression in yeast, primary screen, S. cerevisiae, multiplex flow cytometry (AID 1873;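 active means GFP signal, as percent of the solvent control, above the screen mean plus 3 SD, about 149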); details: 3 h, at 10 µM, stronger effect = higher value
[5] = modulators of AGP1-GFP expression in yeast TOR pathway, primary screen, cell-based, multiplex flow cytometry, S. cerevisiae (AID 1887;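 active means GFP signal above the screen-wide mean plus 3 SD, that is over about 124.5% of the solvent control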;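 further: AGP1-GFP fusion strain of S. cerevisiae within a five-strain barcoded multiplex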); details: 3 h, at 10 µM, stronger effect = higher value
[6] = inhibitors of CD8+ T cell-vesicle binding, pilot screen, LFA-1/ICAM-1 modulator project, MLPCN validation set, flow cytometry (AID 2523;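 active means response below a set limit, under 55% cells CD8-positive and vesicle-bound, and CD8 cells' 90th-percentile brightness under 279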;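 on vesicle binding response: mean PE anti-B7-1 fluorescence of CD8+ cells relative to row control; 100% = QL9-loaded vesicles with DMSO vehicle in the same plate row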); details: 2C mouse CD8+ T cells, at 7 µM, stronger effect = lower value; double positive events: measured here: CD8+/vesicle+ event percentage
[7] = target: Integrin beta-1 (Homo sapiens) + Integrin alpha-4 (Homo sapiens) (UniProt P13612+P05556); assay: inhibition of HUTS-21 binding to VLA-4, pilot screen, VLA-4 allosteric modulator project, U937 cells, HUTS-21 mAb, flow cytometry, validation set (AID 2674;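 active means inhibition above 50%, about 3 SD of the validation set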;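 further: antibody binding induced by the VLA-4 ligand LDV present at three times its Kd; 0% = LDV ligand with antibody and no compound and 100% = antibody without LDV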); details: HUTS-21 LIBS mAb binding, at 6.7 µM, stronger effect = higher value, binding induced by LDV ligand
[8] = superoxide lowering in aged yeast cells, pilot screen, validation compound set (AID 2706;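 active means superoxide response below 65% of plate, a cut near 3 SD across the whole screen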;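 further: yeast exposed to compound for one week at 30 degrees C before staining; 100% = mean of all compound wells on the same plate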); details: S. cerevisiae aging, superoxide DHE fluorescence; at 10 µM; stronger effect = lower value
[9] = target: Beta-adrenergic receptor kinase 1 (Homo sapiens) (UniProt P25098); assay: GRK2 binders displacing RNA aptamer, biochemical, validation, human GRK2, bead flow cytometry (AID 488806;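 active means aptamer binding inhibition above 30%, about 3 SD of noise from non-fluorescent compounds; inactive means inhibition at or below 30%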); details: bead-bound GRK2, FAM-aptamer displacement, at 10 µM, stronger effect = higher value
[10] = target: Beta-2 adrenergic receptor (Homo sapiens) (UniProt P07550); assay: beta2AR agonists driving receptor internalization, pilot screen, cell-based, FAP fluorogen, flow cytometry, validation set (AID 504459;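 active means percent response above 42, roughly 3 SD of non-fluorescent test compounds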;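 further: agonist-driven loss of surface beta2AR via internalization measured by FAP dye flow cytometry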); details: Am2.2-beta2AR cells, FAP surface receptor flow cytometry; at 10 µM; stronger effect = higher value
[11] = target: AP-2 complex subunit beta (Homo sapiens) (UniProt P63010); assay: inhibitors of arrestin peptide binding to AP2, pilot screen, biochemical, validation set, GST-AP2 beads, flow cytometry (AID 504541;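 active means inhibition above 54%, about 3 SD of non-fluorescent compounds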;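 further: AP2 carries R879A mutation and is captured from E. coli lysate; bead-bound FITC arrestin peptide fluorescence measuring arrestin peptide binding to AP2; 0% = DMSO wells and 100% = excess unlabeled arrestin peptide control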); details: FITC arrestin peptide, at 10 µM, stronger effect = higher value, AP2 beta2 appendage fragment, R879A mutant
[12] = yeast V-ATPase proton transport modulators, S. cerevisiae, pHLuorin, HTS validation (AID 504600; in the data active means response above about 15%;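 further: plate controls were DMSO for no effect and reference compound for full effect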); details: S. cerevisiae pHLuorin cytosolic pH, at 10 µM, stronger effect = higher value
[13] = test system: anti-desmoglein-3 scFv antibody binding to human DSG3; assay: inhibitors of anti-DSG3 scFv binding to DSG3, pilot screen, biochemical, validation compound set, bead-based, flow cytometry (AID 588368;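 active means binding below the plate cutoff, the plate median minus 3 SD, with a reading above zero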;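 further: signal is the median channel fluorescence of bead-bound GFP antibody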); details: Protein G beads, DSG3-Fc, scFv-GFP binding, at 10 µM, stronger effect = lower value
[14] = inhibitors of fungal efflux pumps CDR1, CDR2, MDR1, pilot screen, validation compound set, multiplex, phenotypic (AID 588506;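 active means efflux inhibition above 0.42, the validation set average plus 4 SD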;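 further: Nile Red retained in cells so higher fluorescence means more efflux inhibition; 0 = negative control wells and 1 = enniatin B 25 µM full block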); details: S. cerevisiae pump-expressing triplex, Nile Red efflux flow cytometry; at 10 µM; stronger effect = higher value; the pumps come from Candida albicans
[15] = target: ATP-binding cassette sub-family B member 6 (Homo sapiens) (UniProt Q9NP58); assay: ABCB6 transporter inhibitors, pilot screen, K562-ABCB6 cells, flow cytometry, validation set (AID 588550;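 active means inhibition above the screen-wide mean plus 3 SD, about 51%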;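 further: 0% = DMSO wells and 100% = benzethonium chloride 70 µM positive control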); details: K562-ABCB6 porphyrin accumulation, 1 h, at 10 µM, stronger effect = higher value
[16] = promoters of myeloid differentiation in arrested cells, primary screen, cell-based, GFP/MAC1 double positive, flow cytometry, validation set (AID 588685;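 active means differentiation response of at least 50%, scaled between solvent and reference control, from cells with both markers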;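 further: compound exposure lasts four days before antibody staining and flow analysis; 0% = DMSO wells and 100% = 5 µM fulvestrant positive control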); details: ER-HoxA9 marrow cells, stronger effect = higher value, normalized: vehicle 0, fulvestrant 100

Sequence of Integrin beta-1 (Homo sapiens) + Integrin alpha-4 (Homo sapiens) (P05556 whole entry, looked up): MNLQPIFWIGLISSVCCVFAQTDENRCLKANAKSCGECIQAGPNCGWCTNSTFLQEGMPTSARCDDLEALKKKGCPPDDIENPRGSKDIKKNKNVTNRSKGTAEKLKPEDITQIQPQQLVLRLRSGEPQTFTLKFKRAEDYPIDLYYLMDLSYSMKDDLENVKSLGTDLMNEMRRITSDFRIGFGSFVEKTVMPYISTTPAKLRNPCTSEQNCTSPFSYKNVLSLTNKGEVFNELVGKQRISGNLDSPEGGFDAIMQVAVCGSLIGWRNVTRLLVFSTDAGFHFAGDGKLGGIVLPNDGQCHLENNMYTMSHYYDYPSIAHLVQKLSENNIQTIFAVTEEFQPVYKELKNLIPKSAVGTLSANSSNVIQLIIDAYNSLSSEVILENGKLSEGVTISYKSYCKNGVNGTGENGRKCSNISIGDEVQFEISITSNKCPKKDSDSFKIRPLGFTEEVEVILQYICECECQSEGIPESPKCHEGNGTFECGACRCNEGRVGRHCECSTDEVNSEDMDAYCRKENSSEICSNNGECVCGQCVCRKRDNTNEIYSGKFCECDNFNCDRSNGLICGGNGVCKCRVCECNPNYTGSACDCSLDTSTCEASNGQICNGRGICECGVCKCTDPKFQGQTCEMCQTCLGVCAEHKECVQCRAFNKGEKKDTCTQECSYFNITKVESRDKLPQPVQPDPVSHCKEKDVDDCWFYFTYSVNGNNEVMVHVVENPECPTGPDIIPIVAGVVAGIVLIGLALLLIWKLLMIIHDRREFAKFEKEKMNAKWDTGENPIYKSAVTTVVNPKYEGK
Sequence of Integrin beta-1 (Homo sapiens) + Integrin alpha-4 (Homo sapiens) (P13612 whole entry, looked up): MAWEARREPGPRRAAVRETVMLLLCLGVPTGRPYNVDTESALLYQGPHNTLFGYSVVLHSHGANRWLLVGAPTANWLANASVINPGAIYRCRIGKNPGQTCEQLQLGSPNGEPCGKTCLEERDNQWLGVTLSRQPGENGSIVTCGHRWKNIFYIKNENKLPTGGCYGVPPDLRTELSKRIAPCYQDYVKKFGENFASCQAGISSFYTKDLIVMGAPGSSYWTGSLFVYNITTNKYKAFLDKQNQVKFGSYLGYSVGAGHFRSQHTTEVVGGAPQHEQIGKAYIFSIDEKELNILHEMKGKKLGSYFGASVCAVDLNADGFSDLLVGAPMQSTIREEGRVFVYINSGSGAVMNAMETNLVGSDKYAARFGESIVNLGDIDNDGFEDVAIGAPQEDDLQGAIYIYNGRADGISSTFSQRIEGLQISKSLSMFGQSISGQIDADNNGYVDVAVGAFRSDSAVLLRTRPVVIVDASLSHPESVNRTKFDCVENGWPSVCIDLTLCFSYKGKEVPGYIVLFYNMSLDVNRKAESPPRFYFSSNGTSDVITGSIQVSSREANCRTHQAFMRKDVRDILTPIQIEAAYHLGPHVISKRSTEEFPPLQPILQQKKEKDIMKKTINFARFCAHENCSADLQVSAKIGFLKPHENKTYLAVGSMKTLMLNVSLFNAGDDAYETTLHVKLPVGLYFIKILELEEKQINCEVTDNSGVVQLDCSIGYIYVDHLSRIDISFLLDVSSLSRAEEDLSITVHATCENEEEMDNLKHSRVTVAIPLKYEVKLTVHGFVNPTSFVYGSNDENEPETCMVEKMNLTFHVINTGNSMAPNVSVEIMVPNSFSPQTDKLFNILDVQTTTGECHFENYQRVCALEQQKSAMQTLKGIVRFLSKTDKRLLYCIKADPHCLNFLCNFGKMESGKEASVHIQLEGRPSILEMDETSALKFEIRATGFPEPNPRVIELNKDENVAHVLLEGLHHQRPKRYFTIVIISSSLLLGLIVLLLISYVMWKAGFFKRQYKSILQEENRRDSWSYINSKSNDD
Sequence of Beta-adrenergic receptor kinase 1 (Homo sapiens) (P25098 whole entry, looked up): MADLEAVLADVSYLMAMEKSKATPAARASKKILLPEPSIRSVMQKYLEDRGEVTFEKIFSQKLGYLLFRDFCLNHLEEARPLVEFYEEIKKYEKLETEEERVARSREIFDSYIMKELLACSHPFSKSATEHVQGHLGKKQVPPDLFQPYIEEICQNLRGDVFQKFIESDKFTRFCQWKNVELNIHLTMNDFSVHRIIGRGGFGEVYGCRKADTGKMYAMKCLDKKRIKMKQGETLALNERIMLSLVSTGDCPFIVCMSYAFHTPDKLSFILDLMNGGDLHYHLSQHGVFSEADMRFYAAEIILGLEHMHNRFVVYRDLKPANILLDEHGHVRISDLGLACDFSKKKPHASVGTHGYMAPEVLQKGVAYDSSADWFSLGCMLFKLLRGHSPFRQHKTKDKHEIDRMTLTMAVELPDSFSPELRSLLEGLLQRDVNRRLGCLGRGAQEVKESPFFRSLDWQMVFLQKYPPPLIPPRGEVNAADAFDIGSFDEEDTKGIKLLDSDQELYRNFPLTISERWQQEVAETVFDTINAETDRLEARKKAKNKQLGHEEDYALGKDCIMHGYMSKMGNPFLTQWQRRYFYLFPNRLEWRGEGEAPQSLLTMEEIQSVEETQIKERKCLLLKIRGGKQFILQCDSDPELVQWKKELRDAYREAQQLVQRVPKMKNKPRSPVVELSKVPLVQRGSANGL
Sequence of AP-2 complex subunit beta (Homo sapiens) (P63010 whole entry, looked up, the tested form may be a part, one chain of several): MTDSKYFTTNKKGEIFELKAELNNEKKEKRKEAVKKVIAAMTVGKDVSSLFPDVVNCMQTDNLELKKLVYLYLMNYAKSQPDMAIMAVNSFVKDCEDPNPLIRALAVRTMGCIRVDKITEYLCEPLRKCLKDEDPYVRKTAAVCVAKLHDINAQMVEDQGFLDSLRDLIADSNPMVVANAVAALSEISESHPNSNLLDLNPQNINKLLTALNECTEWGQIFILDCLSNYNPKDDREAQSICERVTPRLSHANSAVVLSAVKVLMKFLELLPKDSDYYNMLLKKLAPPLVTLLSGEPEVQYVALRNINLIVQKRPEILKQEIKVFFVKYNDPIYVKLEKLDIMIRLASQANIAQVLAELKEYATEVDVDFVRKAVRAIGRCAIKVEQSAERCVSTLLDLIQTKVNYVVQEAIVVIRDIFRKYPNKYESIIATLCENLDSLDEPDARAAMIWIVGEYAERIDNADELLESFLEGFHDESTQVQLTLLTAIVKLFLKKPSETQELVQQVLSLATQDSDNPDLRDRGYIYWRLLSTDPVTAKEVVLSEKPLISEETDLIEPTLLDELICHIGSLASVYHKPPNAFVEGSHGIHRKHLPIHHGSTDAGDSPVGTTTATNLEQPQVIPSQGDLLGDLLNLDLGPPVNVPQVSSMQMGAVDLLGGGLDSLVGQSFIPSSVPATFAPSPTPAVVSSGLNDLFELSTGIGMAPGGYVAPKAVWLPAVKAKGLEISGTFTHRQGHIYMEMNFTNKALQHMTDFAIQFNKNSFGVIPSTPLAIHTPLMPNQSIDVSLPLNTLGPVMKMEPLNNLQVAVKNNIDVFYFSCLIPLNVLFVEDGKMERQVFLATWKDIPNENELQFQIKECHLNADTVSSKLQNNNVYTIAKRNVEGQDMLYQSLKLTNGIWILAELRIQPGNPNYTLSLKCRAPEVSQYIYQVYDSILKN
Sequence of Beta-2 adrenergic receptor (Homo sapiens) (P07550 whole entry, looked up): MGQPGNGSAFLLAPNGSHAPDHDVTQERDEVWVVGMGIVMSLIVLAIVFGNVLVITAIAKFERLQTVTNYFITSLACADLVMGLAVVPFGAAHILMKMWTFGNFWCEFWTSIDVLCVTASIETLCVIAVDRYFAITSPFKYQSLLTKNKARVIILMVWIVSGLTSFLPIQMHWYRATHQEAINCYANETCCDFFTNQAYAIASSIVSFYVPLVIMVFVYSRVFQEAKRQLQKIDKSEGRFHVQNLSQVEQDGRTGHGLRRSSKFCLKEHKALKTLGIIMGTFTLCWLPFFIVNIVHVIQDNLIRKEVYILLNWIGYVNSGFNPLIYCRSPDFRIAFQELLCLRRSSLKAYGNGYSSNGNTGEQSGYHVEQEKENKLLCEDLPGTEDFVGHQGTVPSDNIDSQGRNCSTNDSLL
Sequence of ATP-binding cassette sub-family B member 6 (Homo sapiens) (Q9NP58 whole entry, looked up): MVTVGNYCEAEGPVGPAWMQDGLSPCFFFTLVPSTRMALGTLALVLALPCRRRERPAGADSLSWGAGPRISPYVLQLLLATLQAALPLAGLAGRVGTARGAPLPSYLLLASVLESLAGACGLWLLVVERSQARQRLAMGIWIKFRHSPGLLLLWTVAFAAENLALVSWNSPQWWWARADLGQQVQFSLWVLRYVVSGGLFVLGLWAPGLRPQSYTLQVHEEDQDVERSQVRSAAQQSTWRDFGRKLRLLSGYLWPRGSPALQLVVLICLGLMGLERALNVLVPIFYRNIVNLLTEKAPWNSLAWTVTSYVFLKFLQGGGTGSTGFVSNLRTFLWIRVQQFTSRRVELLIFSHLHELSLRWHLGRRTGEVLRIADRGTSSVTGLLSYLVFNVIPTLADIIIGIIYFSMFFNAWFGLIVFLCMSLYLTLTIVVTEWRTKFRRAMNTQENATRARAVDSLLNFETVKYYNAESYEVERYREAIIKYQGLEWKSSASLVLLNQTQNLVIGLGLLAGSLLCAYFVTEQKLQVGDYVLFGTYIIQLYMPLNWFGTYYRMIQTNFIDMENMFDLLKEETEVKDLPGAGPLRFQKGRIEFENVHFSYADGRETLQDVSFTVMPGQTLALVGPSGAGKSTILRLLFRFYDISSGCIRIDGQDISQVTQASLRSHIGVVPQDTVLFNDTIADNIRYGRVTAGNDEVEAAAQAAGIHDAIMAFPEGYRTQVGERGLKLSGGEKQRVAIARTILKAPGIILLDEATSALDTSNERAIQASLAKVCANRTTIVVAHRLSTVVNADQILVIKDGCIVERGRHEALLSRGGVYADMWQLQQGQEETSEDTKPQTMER

| SMILES | percent of DMSO control GFP [1] | GFP response vs DMSO [2] | percent response of DMSO control [3] | GFP response vs DMSO [4] | GFP response, % of DMSO [5] | double positive events [6] | vesicle binding response [6] | inhibition [7] | superoxide response (% of plate) [8] | aptamer binding inhibition [9] | response [10] | inhibition [11] | response [12] | binding (% of control) [13] | efflux inhibition (fraction of control) [14] | inhibition [15] | differentiation response [16] |
| --- | --- | --- | --- | --- | --- | --- | --- | --- | --- | --- | --- | --- | --- | --- | --- | --- | --- |
| CC1(C)O[C@@H]2C[C@H]3[C@@H]4C[C@H](F)C5=CC(=O)CC[C@]5(C)[C@H]4[C@@H](O)C[C@]3(C)[C@]2(C(=O)CO)O1 | 97.9% (inactive) | 95.6% (inactive) | 89.3% (inactive) | 91.5% (inactive) | 92.4% (inactive) | 63.8% | 128% (inactive) | -2.43% (inactive) | 88.9% (inactive) | 37% (active) | 19% (inactive) | -4.49% (inactive) | -2% (inactive) | 106% (inactive) | 0.25 (inactive) | 12% (inactive) | 34.9% (inactive) |
| CC(=O)N/C(=C/c1ccc2c(c1)OCO2)C(=O)NCCO | 98.2% (inactive) | 106% (inactive) | 93.9% (inactive) | 111% (inactive) | 106% (inactive) | 61.5% | 3870% (inactive) | -5.89% (inactive) | 106% (inactive) | 0% (inactive) | 2.49% (inactive) | -4.62% (inactive) | 1.75% (inactive) | 97.4% (inactive) | -0.42 (inactive) | 2% (inactive) | -5.6% (inactive) |
| Cc1[nH]c2ccccc2c1C(=O)C(=O)NCc1ccco1 | 103% (inactive) | 104% (inactive) | 101% (inactive) | 112% (inactive) | 113% (inactive) | 62% | 151% (inactive) | -14.7% (inactive) | 97.1% (inactive) | 8% (inactive) | -22.4% (inactive) | 5.02% (inactive) | -4.14% (inactive) | 106% (inactive) | -0.04 (inactive) | 4% (inactive) | -4% (inactive) |
| Cc1ccc(C2CC(=O)C(C=NCCN3CCN(CC(=O)Nc4cc(C)cc(C)c4)CC3)=C(O)C2)cc1 (stereo not given) | 103% (inactive) | 103% (inactive) | 97.6% (inactive) | 108% (inactive) | 105% (inactive) | 60.5% | 196% (inactive) | -17.2% (inactive) | 102% (inactive) | -3% (inactive) | -1.95% (inactive) | -1.73% (inactive) | -0.35% (inactive) | 103% (inactive) | -0.05 (inactive) | 13% (inactive) | -16.3% (inactive) |
| O=C(O)CCSCCC(=O)O | 99.2% (inactive) | 107% (inactive) | 94.2% (inactive) | 97.3% (inactive) | 102% (inactive) | 63.2% | 5720% (inactive) | 8.88% (inactive) | 107% (inactive) | 1% (inactive) | 2.6% (inactive) | 10% (inactive) | 1.2% (inactive) | 94% (inactive) | 0.05 (inactive) | 7% (inactive) | -9.53% (inactive) |
| Cc1cc(O)c2/c(=N\N)c(-c3csc(C)n3)coc2c1 | 105% (inactive) | 107% (inactive) | 102% (inactive) | 106% (inactive) | 110% (inactive) | 56.7% | 96.1% (inactive) | 5.61% (inactive) | 102% (inactive) | 3% (inactive) | 2.22% (inactive) | -8.85% (inactive) | -3.38% (inactive) | 99.8% (inactive) | -0.16 (inactive) | 3% (inactive) | -0.18% (inactive) |
| O=C(c1cccc2ccccc12)C1CCCN(C(=O)CCN2CCCO2)C1 (stereo not given) | 104% (inactive) | 98.3% (inactive) | 109% (inactive) | 105% (inactive) | 106% (inactive) | 62.4% | 377% (inactive) | 7.85% (inactive) | 90.5% (inactive) | 0% (inactive) | -9.24% (inactive) | -0.89% (inactive) | 2.67% (inactive) | 96.4% (inactive) | -0.32 (inactive) | 4% (inactive) | -0.73% (inactive) |
| COC(=O)C1=C(C)N(C)C(=S)NC1c1ccc(Cl)cc1 (stereo not given) | 99.8% (inactive) | 95.6% (inactive) | 98.6% (inactive) | 98% (inactive) | 88.8% (inactive) | 63% | 138% (inactive) | -2.43% (inactive) | 99.9% (inactive) | 3% (inactive) | -27.7% (inactive) | 0.15% (inactive) | 0.83% (inactive) | 97.9% (inactive) | -0.04 (inactive) | 7% (inactive) | -10.4% (inactive) |
| O=C(CSCc1ccccc1)NCCCN1CCOCC1 | 97.9% (inactive) | 106% (inactive) | 104% (inactive) | 98% (inactive) | 107% (inactive) | 62.4% | 197% (inactive) | 12.3% (inactive) | 114% (inactive) | 3% (inactive) | -1.38% (inactive) | -9.56% (inactive) | 3.45% (inactive) | 102% (inactive) | 0.17 (inactive) | 15% (inactive) | -14.8% (inactive) |
| Cc1ccccc1C(=O)Nc1ccccc1C(=O)NCC(C)C | 100% (inactive) | 107% (inactive) | 104% (inactive) | 118% (inactive) | 108% (inactive) | 63.7% | 208% (inactive) | 7.4% (inactive) | 118% (inactive) | 3% (inactive) | -22.2% (inactive) | 35.6% (inactive) | -2.23% (inactive) | 99.9% (inactive) | 0 (inactive) | -1% (inactive) | 2.89% (inactive) |
